Compound activity as filed in PubChem BioAssay.
Shown is part of a subset that was picked to be rich in hits.
AMA1-RON2 inh: disrupts binding of P. falciparum AMA1 to RON2; AlphaScreen AMA1-biotinylated RON2 peptide binding; Potency, µM (highest dose often 58.2 µM), for inactives: at the top dose activity change, negative = inhibition, usual class: inhibitors; 360,000 compounds, 0.2% hits; AID 720542;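 further: potency means the concentration at half of the fitted maximal effect; 0% = vehicle wells and -100% = peptide control; nearly all actives have a fitted effect of over 45% in size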
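AMA1 (3D7) with his tag at 25 nM final met compounds first, then biotinylated RON2 peptide at 25 nM; detection used donor plus acceptor beads, 10 µg/mL apiece, read by AlphaScreen after 30 min at room temperature.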
Shiga toxin inh: blocks Shiga toxin action in Vero cells | Vero cells, Shiga toxin protein synthesis inhibition reporter | inhibition, % at 38.7 µM | 290,000 compounds, 9.2% hits; in the data active means inhibition mostly above about 28%, no sharp cut-off; inactive means mostly below about 43%; further: 0% is about no effect
Cycloheximide cs: affects cycloheximide protein synthesis inhibition readout, counter-screen | cell reporter, cycloheximide protein synthesis inhibition counterscreen | max response, % | 300,000 compounds, 12% hits; in the data active means max response mostly above about 13%, no sharp cut-off; inactive means mostly below about 14%; further: read at 38.3 µM for the half of the compounds with a filed dose; 0% is about no effect
AmpC inh detg: blocks E. coli AmpC beta-lactamase in detergent assay; Potency, µM (series often up to 114 µM), inactives show at the top dose activity change, negative = inhibition, usual class: inhibitors; AmpC hydrolysis of nitrocefin, absorbance 480 nm, 0.01% Triton; P00811; 370,000 compounds, 0.041% hits;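 further: potency means the concentration at half of the fitted maximal effect; 0% = no-compound wells and -100% = no-enzyme wells; nearly all actives have a fitted effect of over 25% in size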
Target sequence (P00811 whole entry, looked up): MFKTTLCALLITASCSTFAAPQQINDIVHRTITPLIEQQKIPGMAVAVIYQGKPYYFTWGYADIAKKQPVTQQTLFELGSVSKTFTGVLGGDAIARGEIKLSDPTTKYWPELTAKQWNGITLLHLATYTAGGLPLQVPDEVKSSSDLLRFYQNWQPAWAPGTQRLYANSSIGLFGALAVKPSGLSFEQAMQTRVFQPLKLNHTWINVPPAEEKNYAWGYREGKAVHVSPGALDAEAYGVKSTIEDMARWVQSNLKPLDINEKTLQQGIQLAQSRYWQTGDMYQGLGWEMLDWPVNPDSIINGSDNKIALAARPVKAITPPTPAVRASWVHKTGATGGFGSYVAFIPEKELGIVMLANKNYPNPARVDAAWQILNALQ
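AmpC (5.3 nM in the dispensed reagent) in 20 mM phosphate pH 7.0 with 0.01% (detergent screen) or 0.0001% Triton X-100 was preincubated with compounds for 15 min at room temperature. Nitrocefin was then added from an 800 uM solution, and hydrolysis was followed at 480 nm.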
AmpC inh no detg: AmpC beta-lactamase inhibition without detergent; P00811; AmpC nitrocefin hydrolysis, absorbance 480 nm, 0.0001% Triton; Potency, µM (doses to about 57.1 µM), for the others: at the highest dose activity change, negative = inhibition, hits mostly inhibitors; 330,000 compounds, 0.52% hits; AID 485341;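 further: potency means the concentration at half of the fitted maximal effect; plate controls were no compound for no effect and no enzyme for full effect; nearly all actives have a fitted effect of over 20% in size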
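20 mM phosphate pH 7.0 + 0.01% (detergent screen) or 0.0001% Triton X-100; 5.3 nM AmpC reagent; cpd preinc 15 min RT; nitrocefin (800 uM stock) to start; A480 q20 s × 4 min; Activity was normalised to no-enzyme and no-compound control wells.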
SARS PLpro yeast: SARS-CoV PLP inhibition in yeast; S. cerevisiae expressing SARS-CoV PLpro, growth rescue; Potency, µM (top dose mostly 32.9 µM), for the others: top-dose activity, positive = growth rescue, usual class: activators; 330,000 compounds, 0.19% hits; AID 485353; calls by dose curve; further: potency means the concentration at half of the fitted maximal effect; 0% is about no effect; nearly all actives have a fitted effect of over 55% in size
The depositor's hits bear a star; ? = inconclusive; . = no result shown; + = active, no number; [ ] = another dose, or the depositor's remark. Unless noted, the call rests on the fitted dose curve; in most records, active means well fitted curve in the direction sought with a large enough effect; inconclusive means small, poorly fitted or top-dose-only effect, or another doubt; inactive means no such curve, though single readings can be large; an effect the other way counts as inactive or inconclusive.

SMILES	AMA1-RON2 inh	Shiga toxin inh	Cycloheximide cs	AmpC inh detg	AmpC inh no detg	SARS PLpro yeast
Nc1c2c(nc3ccccc13)CCCC2=O	15%	14	17*	4%	-20%	0%
COc1ccc(-c2nnc(SC)nc2-c2ccc(OC)c([N+](=O)[O-])c2)cc1[N+](=O)[O-]	35%	.	.	.	.	.
COc1ccc(-c2ncncc2-c2ccccc2)c(O)c1	-14%	4	-1	1%	-18%	-1%
O=C(CSc1ccccn1)N/N=C/c1ccccc1[N+](=O)[O-]	10%[2.32 µM]	38*	38*	2%	-27%	14%
COc1cc(Nc2ccccc2Cl)c([N+](=O)[O-])nc1[N+](=O)[O-]	-5%	-12	-1	-15%	-20%	6%
FC(F)Oc1ccc(NC(=S)NC2CCSc3ccccc32)cc1 (stereo not given)	22%	8	7	-8%	-6%	-3%
O=c1c2ccccc2oc2ccc(NCCCN3CCOCC3)cc12	-12%	43*	36*	?	75%	5%
O=C(CNS(=O)(=O)c1ccccc1)OCC(=O)c1ccc(OC(=O)c2ccccc2)cc1	-1%	32*	15*	1%	-27%	0%
O=C(Nc1nc(-c2ccco2)c(-c2ccco2)s1)c1c(F)cccc1Cl	-27%	.	.	-9%	-43%	-4%
CC(Oc1ccc2c3c(c(=O)oc2c1)CCCC3)C(=O)NC1CC(C)(C)NC(C)(C)C1 (stereo not given)	-9%	-9	2	0%	-3%	-2%
O=C(CS(=O)(=O)Cc1ccccc1)N1CCc2ccccc2C1	-7%	40	16*	2%	-18%	-5%
CC1CCCN(Cc2ccc(OCc3ccccc3)cc2)C1 (stereo not given)	-12%	77	22*	-12%	-3%	-7%
COc1ccc(Nc2cc(C)nc3ncnn23)cc1Cl	8%	-7	0	1%	-3%	-8%
O=C(CSc1nccn1-c1ccccc1)Nc1ccc2c(c1)OCO2	-14%	68*	70*	-5%	-34%	-8%
CCN(CC)CCNC(=O)C1CCN(S(=O)(=O)N2CCCCC2)CC1	0%	3	-1	2%	0.28µM*	1%
N/C(=N\OC(=O)c1ccccc1Cl)c1cccnc1	6%	61*	38*	-12%	-6%	-5%
O=C(c1cccc(S(=O)(=O)N2CCCCC2)c1)N1CCc2ccccc21	-17%	8	-3	-2%	-10%	5%
CCOC(=O)[C@@H]1[C@H]2COc3ccccc3[C@H]2N2C(=O)N(c3ccc(F)cc3)C(=O)[C@]12C	-13%	-7	-2	-10%	36%	-7%
CCCc1nnc(NC(=O)Nc2ccc(OC)cc2)s1	8%	39	24*	2%	-39%	-2%
Cc1ccc(/C=C2\SC(=S)N(CCC(=O)NNS(=O)(=O)c3ccc(C)cc3)C2=O)cc1	0%	13	25*	1%	-8%	25%
O=C(O)c1cc(O)c2c(c1)[C@@H]([C@H]1c3cc(C(=O)O)cc(O)c3C(=O)c3c(O[C@@H]4O[C@H](CO)[C@@H](O)[C@H](O)[C@H]4O)cccc31)c1cccc(OC3O[C@H](CO)[C@@H](O)[C@H](O)[C@H]3O)c1C2=O (stereo not given in full)	?	.	.	?	1.4µM*	.
O=C(COc1ccc2ccccc2c1)N1CCCC1	-8%	79*	40*	1%	21%	0%
COc1ccc(-c2nnn(CC(=O)N(Cc3ccco3)C(C(=O)NCC3CCCO3)c3ccco3)n2)cc1 (stereo not given)	-6%	-13	1	-4%	55%	2%
O=C(Oc1ccc(/C=N/NC(=O)c2ccccn2)cc1)c1cccc(F)c1	30%	.	.	.	.	.
Cc1ccc(NC(=O)c2nnn(-c3ccc4c(c3)OCCO4)c2N)cc1	-4%	112*	37*	-6%	-20%	2%
SMILES	AMA1-RON2 inh	Shiga toxin inh	Cycloheximide cs	AmpC inh detg	AmpC inh no detg	SARS PLpro yeast
O=C(c1cc(COc2ccc(F)cc2Cl)on1)N1CC2C[C@@H]3CC1C[C@H](C2)C3	3%	102*	30*	-10%	11%	-6%
CCCC1=[N+](CC)CCn2c(C)ccc21	-3%	-3	-2	-2%	?	3%
CCOC(=O)c1c(-c2ccccc2)csc1NC(=O)c1cccc(N2C(=O)CCC2=O)c1	-8%	-9	1	-10%	5%	-2%
COc1cccc(C(=O)c2c[nH]c(C(=O)NCc3cccnc3)c2)c1	-10%	16	1	5%	-9%	-1%
COc1ccc(-c2noc(CCc3ccccc3)n2)cc1	46%	88*	23*	-11%	-30%	-2%
N#Cc1nc(-c2cccc(Cl)c2)oc1NCc1cccnc1	-12%	46*	26	0%	45%	0%
CC(Cc1cccs1)NC(=S)Nc1ccc(Cl)c(Cl)c1 (stereo not given)	21%	+	11	-6%	-21%	.
CCC(CC)C(=O)Nc1cccc(-c2nc3ccccc3s2)c1	.	.	.	20%	.	.
CCOC(=O)N/N=C\C=C\c1ccc2c(c1)OCO2	-18%	58	35*	-10%	-22%	-12%
Cc1cc(C)c2[nH]c(O)c(N=NC(=O)c3cc4c(s3)CCCC4)c2c1	.	-17	-2	-5%	-30%	-11%
O=C(c1cc(Br)ccc1Cl)N1CCC2(CC1)OCCO2	2%	-4	-2	-2%	-12%	2%
Cc1cccc(NC(=O)NNC(=O)c2ccc3ccccc3c2)c1	129%	-23	1	-18%	-42%	4%
Oc1ccc(N=Nc2ccc3ccccc3c2)cc1	?	.	40*	?	-35%	-24%
N#Cc1nc(-c2ccco2)oc1NCc1cccnc1	10%	9	-4	0%	-18%	-9%
O=C(Cc1nc2ccccc2[nH]1)c1ccc(Cl)cc1	63%	62*	23*	-5%	-9%	-2%
Cc1cc(NC(C)c2ccccc2)n2ncc(-c3ccccc3)c2n1 (stereo not given)	27%	69*	44*	?	-41%	-6%
COc1ccccc1/C=C/C=N/Nc1cccc(C(=O)O)c1	-20%	132*	42*	-4%	-20%	-1%
O=C(Nc1cc([N+](=O)[O-])ccc1O)c1cccc([N+](=O)[O-])c1	0%	.	6	?	-14%	0%
COc1ccc(CCNC(=O)C23CN(Cc4ccccc4)CC2C(c2ccc([N+](=O)[O-])cc2)=NO3)cc1 (stereo not given)	-24%	8	7	1%	-3%	0%
C=CCc1cccc(C=Nc2cccn3cc(-c4ccccc4)nc23)c1O	23%	69*	32*	-4%	2%	-3%
O=C(OCCc1cc2ccccc2c(=O)o1)c1cccs1	27%	.	.	-2%	-22%	-9%
O=[N+]([O-])c1ccc(O)c(/C=N\N=C2c3ccccc3-c3ccccc32)c1	-21%	6	7	-7%	-22%	-38%
CCOc1ccc(-c2cccc(NS(=O)(=O)c3ccc(Cl)s3)c2)nn1	.	.	.	23%	.	.
